16 compounds from ChEMBL document CHEMBL2218924, “A broad activity screen in support of a chemogenomic map for kinase signalling research and drug discovery” (Biochem J, 2013) can be followed below.

Assay [1] addresses Mitogen-activated protein kinase 10 (Homo sapiens) (UniProt P53779). Particulars: at 10 µM.
Assay [2] has as its target Vascular endothelial growth factor receptor 2 (Homo sapiens) (UniProt P35968). Particulars: at 1 µM.
The target is the same in assay [3]. The settings on record: at 10 µM.
Assay [4] deals with LIM domain kinase 1 (Homo sapiens) (UniProt P53667). Particulars: at 1 µM.
For assay [5] the target is unchanged. Particulars: at 10 µM.
Assay [6] has as its target T1, Serine/threonine-protein kinase STK11 (Homo sapiens) (UniProt Q15831).
T1 sequence (whole entry): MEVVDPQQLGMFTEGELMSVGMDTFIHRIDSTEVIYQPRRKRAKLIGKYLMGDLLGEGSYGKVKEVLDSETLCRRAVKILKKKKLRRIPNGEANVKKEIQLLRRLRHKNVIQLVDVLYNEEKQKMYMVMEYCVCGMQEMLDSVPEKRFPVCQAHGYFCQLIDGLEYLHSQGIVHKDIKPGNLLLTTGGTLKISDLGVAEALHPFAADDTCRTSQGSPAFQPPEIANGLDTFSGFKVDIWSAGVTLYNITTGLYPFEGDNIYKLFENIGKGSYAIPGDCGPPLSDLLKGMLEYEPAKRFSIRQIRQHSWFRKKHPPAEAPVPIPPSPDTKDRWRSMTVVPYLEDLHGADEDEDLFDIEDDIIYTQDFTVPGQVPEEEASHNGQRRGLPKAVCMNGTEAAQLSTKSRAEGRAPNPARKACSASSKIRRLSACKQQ
Particulars: at 1 µM.

Assay [7] deals with T1, Serine/threonine-protein kinase STK11 (Homo sapiens). Particulars: at 10 µM.
The target of assay [8] is Serine/threonine-protein kinase 10 (Homo sapiens) (UniProt O94804). The settings on record: at 1 µM.
Assay [9] shares this target. Particulars: at 10 µM.
Assay [10] has as its target Tyrosine-protein kinase Lck (Homo sapiens) (UniProt P06239). Particulars: at 1 µM.

LIM domain kinase 1 (Homo sapiens), sequence (P53667 whole entry, looked up, the tested form may be a part): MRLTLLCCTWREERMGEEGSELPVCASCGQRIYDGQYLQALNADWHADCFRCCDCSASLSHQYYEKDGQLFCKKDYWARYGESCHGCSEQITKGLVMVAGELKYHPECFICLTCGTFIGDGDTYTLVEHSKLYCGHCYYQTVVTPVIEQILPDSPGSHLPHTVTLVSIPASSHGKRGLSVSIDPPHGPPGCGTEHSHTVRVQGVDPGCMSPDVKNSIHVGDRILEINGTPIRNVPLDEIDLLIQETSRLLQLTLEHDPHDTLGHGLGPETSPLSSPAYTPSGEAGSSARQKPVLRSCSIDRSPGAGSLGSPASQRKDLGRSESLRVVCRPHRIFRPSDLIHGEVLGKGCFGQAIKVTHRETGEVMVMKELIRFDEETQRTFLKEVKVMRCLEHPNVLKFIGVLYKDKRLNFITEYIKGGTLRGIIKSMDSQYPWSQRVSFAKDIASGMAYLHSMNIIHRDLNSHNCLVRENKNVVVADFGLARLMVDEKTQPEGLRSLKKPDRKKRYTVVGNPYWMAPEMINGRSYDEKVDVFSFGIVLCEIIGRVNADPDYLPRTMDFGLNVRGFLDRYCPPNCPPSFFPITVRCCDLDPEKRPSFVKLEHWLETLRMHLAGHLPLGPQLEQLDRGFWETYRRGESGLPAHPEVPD
Vascular endothelial growth factor receptor 2 (Homo sapiens), sequence (P35968 whole entry): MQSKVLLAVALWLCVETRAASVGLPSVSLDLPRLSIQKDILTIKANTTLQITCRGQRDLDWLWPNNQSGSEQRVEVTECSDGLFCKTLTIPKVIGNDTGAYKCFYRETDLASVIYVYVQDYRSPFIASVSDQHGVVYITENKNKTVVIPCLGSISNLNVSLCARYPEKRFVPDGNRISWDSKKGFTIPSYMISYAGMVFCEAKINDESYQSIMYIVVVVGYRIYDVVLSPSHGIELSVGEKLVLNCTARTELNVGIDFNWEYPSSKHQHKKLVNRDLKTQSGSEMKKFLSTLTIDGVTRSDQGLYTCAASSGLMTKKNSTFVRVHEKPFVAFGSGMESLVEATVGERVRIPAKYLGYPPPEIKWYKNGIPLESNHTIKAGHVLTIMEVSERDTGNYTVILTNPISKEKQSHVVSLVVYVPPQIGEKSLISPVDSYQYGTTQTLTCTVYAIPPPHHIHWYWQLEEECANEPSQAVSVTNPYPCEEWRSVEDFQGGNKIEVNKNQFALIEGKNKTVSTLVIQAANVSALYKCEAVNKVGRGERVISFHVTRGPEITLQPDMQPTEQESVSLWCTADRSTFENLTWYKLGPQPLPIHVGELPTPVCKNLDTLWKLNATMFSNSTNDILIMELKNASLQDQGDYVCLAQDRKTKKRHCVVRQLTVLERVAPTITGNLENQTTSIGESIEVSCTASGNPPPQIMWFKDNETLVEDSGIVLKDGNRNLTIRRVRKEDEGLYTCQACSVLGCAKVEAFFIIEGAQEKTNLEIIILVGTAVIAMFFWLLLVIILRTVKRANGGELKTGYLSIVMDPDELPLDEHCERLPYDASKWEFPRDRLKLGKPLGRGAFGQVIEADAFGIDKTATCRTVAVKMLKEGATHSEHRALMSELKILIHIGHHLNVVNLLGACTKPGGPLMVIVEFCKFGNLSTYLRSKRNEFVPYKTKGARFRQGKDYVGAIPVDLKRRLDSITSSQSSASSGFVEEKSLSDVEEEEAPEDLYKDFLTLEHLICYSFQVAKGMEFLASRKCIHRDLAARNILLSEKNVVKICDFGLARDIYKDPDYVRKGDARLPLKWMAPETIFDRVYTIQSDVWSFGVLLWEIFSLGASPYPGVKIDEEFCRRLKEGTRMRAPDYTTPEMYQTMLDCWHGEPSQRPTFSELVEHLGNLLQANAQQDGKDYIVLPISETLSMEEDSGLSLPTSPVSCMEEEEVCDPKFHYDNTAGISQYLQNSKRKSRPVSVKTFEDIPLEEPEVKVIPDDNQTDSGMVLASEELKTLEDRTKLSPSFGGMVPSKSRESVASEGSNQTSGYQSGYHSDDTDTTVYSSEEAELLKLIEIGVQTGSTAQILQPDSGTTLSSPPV
Mitogen-activated protein kinase 10 (Homo sapiens), sequence (P53779 whole entry): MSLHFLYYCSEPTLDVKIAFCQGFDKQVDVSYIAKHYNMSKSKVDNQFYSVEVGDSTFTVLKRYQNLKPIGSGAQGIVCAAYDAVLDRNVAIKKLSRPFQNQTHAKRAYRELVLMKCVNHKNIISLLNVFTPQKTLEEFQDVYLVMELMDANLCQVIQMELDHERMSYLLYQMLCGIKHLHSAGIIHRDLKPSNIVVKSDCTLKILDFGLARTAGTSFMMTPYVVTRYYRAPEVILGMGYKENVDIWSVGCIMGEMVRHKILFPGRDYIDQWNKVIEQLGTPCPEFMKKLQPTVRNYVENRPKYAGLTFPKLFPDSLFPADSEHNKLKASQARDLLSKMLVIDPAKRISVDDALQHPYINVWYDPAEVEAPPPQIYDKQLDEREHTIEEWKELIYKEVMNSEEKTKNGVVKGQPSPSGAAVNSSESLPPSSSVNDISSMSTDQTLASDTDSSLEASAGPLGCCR
Serine/threonine-protein kinase 10 (Homo sapiens), sequence (O94804 whole entry, looked up): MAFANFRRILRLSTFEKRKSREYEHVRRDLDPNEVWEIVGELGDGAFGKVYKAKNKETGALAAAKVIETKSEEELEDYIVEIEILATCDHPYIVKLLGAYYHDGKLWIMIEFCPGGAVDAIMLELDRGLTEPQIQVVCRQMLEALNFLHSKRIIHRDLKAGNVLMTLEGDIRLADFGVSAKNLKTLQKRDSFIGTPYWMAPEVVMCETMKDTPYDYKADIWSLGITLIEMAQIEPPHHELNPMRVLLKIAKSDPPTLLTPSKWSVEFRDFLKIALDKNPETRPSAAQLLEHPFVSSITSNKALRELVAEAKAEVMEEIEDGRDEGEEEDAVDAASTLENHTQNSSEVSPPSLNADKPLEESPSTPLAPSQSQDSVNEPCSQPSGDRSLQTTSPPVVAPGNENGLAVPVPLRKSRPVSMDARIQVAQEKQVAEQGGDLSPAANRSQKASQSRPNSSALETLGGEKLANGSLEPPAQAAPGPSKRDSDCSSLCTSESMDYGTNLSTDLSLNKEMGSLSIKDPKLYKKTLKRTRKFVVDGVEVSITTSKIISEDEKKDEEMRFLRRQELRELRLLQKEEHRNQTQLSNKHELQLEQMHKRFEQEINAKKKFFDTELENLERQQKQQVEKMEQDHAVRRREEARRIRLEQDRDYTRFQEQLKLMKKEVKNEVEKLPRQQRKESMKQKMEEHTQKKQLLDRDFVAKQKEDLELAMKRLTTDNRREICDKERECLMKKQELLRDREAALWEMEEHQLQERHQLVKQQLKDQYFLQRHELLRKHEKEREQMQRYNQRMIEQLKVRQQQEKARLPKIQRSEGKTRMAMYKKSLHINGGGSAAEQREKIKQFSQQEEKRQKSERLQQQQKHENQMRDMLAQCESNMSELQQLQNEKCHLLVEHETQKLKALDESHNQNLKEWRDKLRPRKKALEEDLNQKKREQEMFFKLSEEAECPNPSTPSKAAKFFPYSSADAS
Tyrosine-protein kinase Lck (Homo sapiens), sequence (P06239 2-509 limits assumed): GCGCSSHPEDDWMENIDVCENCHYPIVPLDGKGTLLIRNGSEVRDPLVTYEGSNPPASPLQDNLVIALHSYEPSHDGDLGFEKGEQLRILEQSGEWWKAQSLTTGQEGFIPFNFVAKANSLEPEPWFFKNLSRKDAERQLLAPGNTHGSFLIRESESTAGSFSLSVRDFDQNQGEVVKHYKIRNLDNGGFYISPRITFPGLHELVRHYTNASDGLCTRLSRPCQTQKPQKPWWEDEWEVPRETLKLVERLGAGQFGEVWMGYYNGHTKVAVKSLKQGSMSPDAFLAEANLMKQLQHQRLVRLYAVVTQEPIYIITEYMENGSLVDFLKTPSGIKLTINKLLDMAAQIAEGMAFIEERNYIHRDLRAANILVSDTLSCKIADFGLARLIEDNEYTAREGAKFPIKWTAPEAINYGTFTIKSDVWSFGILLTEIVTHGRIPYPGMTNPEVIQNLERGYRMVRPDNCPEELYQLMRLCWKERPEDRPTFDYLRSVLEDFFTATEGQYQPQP

Consider `CCN(CC)CCCCN1c2ccccc2Oc2ccc(Cl)cc21`, for which the residual activity in assay [1] was 137%; in assay [2], 112%; in assay [3], 104%; in assay [4] it was 133%; in [5], 98%; in assay [6], 103%. Also, the residual activity in assay [7] stood at 94%; in [8] it was 110%; in assay [9], 100%; in assay [10], 84%.

As for `COc1ccc(OC)c2c(=S)c3ccccc3[nH]c12`, the residual activity in [1] came out at 65%; in assay [2], 88%; in assay [3], 97%; in assay [4], 93%; in [5], 88%; in [6], 97%. In addition, the residual activity was determined as 95% in [7], 94% in assay [8], 89% in [9] and 101% in assay [10].

With `NC(=O)c1ccc2[nH]c(-c3ccc(Oc4ccc(Cl)cc4)cc3)nc2c1`, the residual activity in assay [1] turned out to be 98%; in [2], 84%; in assay [3], 43%; in assay [4], 93%; in assay [5] it was 55%; in assay [6] it was 103%. For the same compound, the residual activity came to 94% in [7], 83% in assay [8], 58% in assay [9] and 83% in [10].

As to `O=c1c2ccccc2[nH]c(=S)n1CCN1CCC(=C(c2ccc(F)cc2)c2ccc(F)cc2)CC1`, the residual activity was found to be 54% in [1]; 103% in assay [2]; 90% in assay [3]; 119% in [4]; 93% in assay [5]; 123% in assay [6]. Moreover, the residual activity amounted to 128% in [7], 107% in assay [8], 97% in [9] and 144% in assay [10].

As to `CN(C)c1ccc(/C=C2\C(=O)Nc3ccccc32)cc1`, the residual activity in [1] was found to be 106%; in assay [2], 4%; in assay [3] it was 3%; in assay [4], 108%; in assay [5] it was 89%; in assay [6] it was 94%. For the same compound, the residual activity in [7] came out at 102%; in [8], 100%; in [9], 77%; in [10], 129%.

For the compound `CO[C@H]1C[C@@H]2CC[C@@H](C)[C@@](O)(O2)C(=O)C(=O)N2CCCC[C@H]2C(=O)O[C@H]([C@H](C)C[C@@H]2CC[C@@H](O)[C@H](OC)C2)CC(=O)[C@H](C)/C=C(\C)[C@@H](O)[C@@H](OC)C(=O)[C@H](C)C[C@H](C)/C=C/C=C/C=C/1C`, the residual activity came out at 153% in assay [1]; 100% in assay [2]; 96% in assay [3]; 102% in [4]; 91% in assay [5]; 101% in assay [6]. In addition, the residual activity in [7] is 99%; in assay [8], 85%; in assay [9] it was 90%; in assay [10] it was 121%.

As to `O=C1Nc2ccccc2/C1=C1/Nc2ccccc2/C1=N\OCCC(O)CO` (stereo not given), the residual activity in [1] was 20%; in assay [2] it was 3%; in assay [3] it was 1%; in assay [4] it was 42%; in assay [5], 33%; in assay [6], 30%. In addition, the residual activity in [7] was found to be 3%; in [8], 62%; in [9], 70%; in assay [10], 4%.

Consider `CNc1cc2c(Nc3cccc(Br)c3)ncnc2cn1`, for which the residual activity came out at 60% in assay [1]; 85% in assay [2]; 40% in assay [3]; 102% in assay [4]; 43% in assay [5]; 99% in [6]. The residual activity was 95% in assay [7], 27% in assay [8], 10% in assay [9] and 87% in assay [10].

In the case of `c1ccc(-c2n[nH]cc2-c2ccnc3ccccc23)nc1`, the residual activity in assay [1] is 52%; in assay [2], 57%; in assay [3] it was 23%; in assay [4] it was 90%; in assay [5] it was 74%; in assay [6], 96%. For the same compound, the residual activity in [7] worked out at 94%; in assay [8] it was 90%; in [9], 93%; in [10], 123%.

`Oc1ccc(-c2nc(-c3ccc(F)cc3)c(-c3ccncc3)[nH]2)cc1`: the residual activity in [1] was -2%; in [2], 98%; in assay [3], 49%; in [4] it was 101%; in [5], 69%; in assay [6], 108%. The residual activity in [7] was found to be 99%; in assay [8], 92%; in assay [9], 59%; in assay [10] it was 61%.

For `CN(C)CCCn1cc(C2=C(c3c[nH]c4ccccc34)C(=O)NC2=O)c2ccccc21`, the residual activity is 101% in assay [1]; 61% in assay [2]; 14% in assay [3]; 117% in assay [4]; 73% in assay [5]; 105% in [6]. The residual activity in [7] worked out at 102%; in assay [8], 33%; in [9] it was 15%; in assay [10], 109%.

Take `COc1cccc(-c2cc(=O)c3ccccc3o2)c1N`: the residual activity in assay [1] was determined as 95%; in assay [2] it was 101%; in assay [3], 102%; in assay [4] it was 93%; in [5], 93%; in [6], 103%. Also, the residual activity in [7] was 100%; in assay [8], 114%; in [9], 105%; in [10], 85%.

`O=C(Nc1cccc(Nc2cc(Nc3cccc(C(F)(F)F)c3)ncn2)c1)C1CC1`: the residual activity came to 52% in assay [1]; 96% in assay [2]; 75% in assay [3]; 87% in assay [4]; 31% in assay [5]; 102% in assay [6]. In addition, the residual activity in assay [7] worked out at 96%; in assay [8], 92%; in [9], 57%; in assay [10], 72%.

Take `CC(C)n1cnc2/c(=N/c3cccc(Cl)c3)nc(NCCO)[nH]c21`: the residual activity in assay [1] came to 60%; in assay [2], 85%; in [3] it was 53%; in [4] it was 96%; in [5], 80%; in assay [6], 96%. Further, the residual activity in assay [7] is 81%; in [8], 89%; in assay [9] it was 47%; in assay [10], 48%.

Take `CC#CC(=O)Nc1cc2c(Nc3ccc(F)c(Cl)c3)ncnc2cn1`: the residual activity was found to be 61% in [1]; 107% in assay [2]; 86% in assay [3]; 100% in [4]; 91% in [5]; 102% in [6]. Also, the residual activity turned out to be 98% in [7], 96% in assay [8], 86% in [9] and 105% in [10].

Consider `O=C1NC(=O)c2c1c1c3ccccc3[nH]c1c1[nH]c3cc(Br)ccc3c21`, for which the residual activity in assay [1] was determined as 67%; in assay [2] it was 70%; in assay [3], 58%; in assay [4], 99%; in assay [5], 76%; in [6], 96%. Further, the residual activity amounted to 100% in [7], 98% in [8], 95% in assay [9] and 79% in assay [10].
